CFTR F508del cor – correctors of CFTR F508del function in bronchial epithelial cells. CFBE cells, YFP halide quenching; stimulated with forskolin plus potentiator P3; % fluorescence drop versus neutral controls. activity (quench increase), % at 7.58 µM. hit rate 0.36% among 350,000;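 active means mean added fluorescence quench of at least 8% versus neutral control, with both replicates also reaching 8%; inconclusive means only one of the mean or replicate conditions met; inactive means mean below 8% and not both replicates reaching 8%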;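 further: cells transiently co-express mutant CFTR-F508del with the halide-sensitive YFP; corrector assay measuring rescue of mutant channel to the surface after 24 h compound exposure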
MITF act – increases MITF-driven TRPM1 promoter luciferase signal. activation, % at 12.5 µM. hit rate 0.75% among 300,000. SK-MEL-5 TRPM1-promoter luciferase, 24 h; % of positive control, neutral wells = 0. AID 588334;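 active means mean activation of at least 80% with every replicate also reaching 80%; inconclusive means mean reaches 80% but some replicate falls short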
Wnt act – Wnt/beta-catenin pathway activation. Wnt/beta-catenin reporter cell assay, activator, plate reader. activation, % at 9.35 µM. hit rate 1.2% among 300,000. AID 743398; in the data active means activation above about 30%, passing the limit was not always enough; inconclusive means no clear call, values can overlap the other calls
Env fusion inh – blocks HIV Env-driven cell-cell fusion; hit rate 1.1% among 360,000; HeLa-JRFL Env/CEM21 cell fusion, luciferase; AID 651610; inhibition, % at 12.3 µM;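 active means mean replicate inhibition score of at least 50 and every replicate individually at or above 50; inconclusive means only one of the two criteria met; inactive means mean below 50 and not all replicates reaching 50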
GSIS activator – primary screen for activators of insulin secretion dependent on glucose, INS-1E cells, GLuc reporter luminescence | hit rate 0.61% among 370,000 | AID 743287 | activation, % at 16.6 µM | INS-1E GLuc reporter insulin secretion, 2-3 h;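 active means lowest replicate activation of at least 40%, so every replicate reaches that level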
Numbers stand for hits; 0 = inactive; ? = inconclusive; - = no result given; [ ] = remark or other dose. Hits are enriched below; roughly 2.7% of the tested compounds scored in any of these assays.

SMILES	CFTR F508del cor	MITF act	Wnt act	Env fusion inh	GSIS activator
CN(c1ccc(OCCOc2ccccc2Cl)cc1)S(=O)(=O)c1ccccc1	8.1	0	0	0	0
O=C1c2cccnc2C(Nc2ccc(S(=O)(=O)N3CCCCC3)cc2)N1Cc1ccccc1 (stereo not drawn)	-	0	-	84	0
Cc1cc(C(=O)N/N=C/c2ccc([N+](=O)[O-])cc2)c2ccccc2n1	14	0	0	0	0
COc1c(Cl)cccc1-c1cn2ccc(C)cc2n1	0	0	57	0	0
COc1cc(OC)cc(C(=O)Nc2cccc3c2CCCC3)c1	0	0	0	0	0
O=C(Nc1cccc2c1C(=O)NC2=O)c1cccc(N2C(=O)CCC2=O)c1	0	-	0	0	0
CC1=CC(=O)C=C(C)C1=NOS(=O)(=O)c1ccccc1	-	0	0	-	186
COCC(=O)N(C)C[C@@H]1Oc2cc(C#CC3CCCC3)ccc2S(=O)(=O)N([C@H](C)CO)C[C@H]1C	0	-	-	0	0
O=C(Nc1ccc(Cl)cc1)c1cc2c(cc1O)[nH]c1ccccc12	0	0	0	62.3	0
N#C[C@@H]1[C@H](c2ccc(-c3cccc(F)c3)cc2)[C@H](CO)N1C(=O)NC1CCCC1	8.6	-	-	65[16.7 µM]	0
Cc1ccc(S(=O)(=O)Nc2ccc3c(c2)C(=O)N([C@H](C)CO)C[C@@H](C)[C@H](CN(C)C(=O)Nc2ccc4c(c2)OCO4)OCCCC[C@H](C)O3)cc1	0	-	-	-	0
O=C(Nc1ccc(Oc2ccc(NC(=O)Nc3ccc([N+](=O)[O-])cc3)cc2)cc1)Nc1ccc([N+](=O)[O-])cc1	0	0	0	59.7	0
N#Cc1c(NCc2ccccc2)ccnc1NCc1cccnc1	-	-	-	107	-
COCC#Cc1ccc2c(c1)O[C@@H](CN(C)Cc1ccc3c(c1)OCO3)[C@H](C)CN([C@H](C)CO)S2(=O)=O	0	-	-	0	0
CCCCC12CN3CCN(CC(C3)/C1=N\NC(=O)c1ccccc1N)C2	-	0	35.2	0	0
CNc1c2cccc(C)c2nc2c(C(=O)NCCN(C)C)cccc12	19.4	0	0	-	0
COc1ccc2c3c([nH]c2c1)[C@H](CO)N(C(=O)Nc1ccc(F)cc1)CC31CN(Cc2nccs2)C1	0	-	-	-	0
COC(=O)C[C@H]1C[C@H]2c3cc(NC(=O)CN(C)C)ccc3O[C@H]2[C@@H](CO)O1	0	-	-	0	0
O=C(CCNc1ccccc1)c1ccc2c(c1)OCO2	-	-	47.5	0	-
C=C[C@@H]1c2cc(C)ccc2N(S(=O)(=O)c2ccc(C)cc2)[C@H](c2ccccc2C(F)(F)F)C1(C#N)C#N	0	-	0	56	0
COc1ccc(NC(=O)N[C@@H]2CC[C@H](CCn3cc(-c4ccc(OC)cc4)nn3)O[C@H]2CO)cc1	0	-	-	0	0
O=C1NC(=Nc2ccccc2)S/C1=C/c1cccs1	0	0	51	0	0
CN(C)Cc1cn(CC[C@H]2CC[C@@H](NC(=O)Nc3ccccc3F)[C@H](CO)O2)nn1	0	-	-	0	0
O=C(NCC1CCCO1)c1ccc2c3n(nc2c1)-c1ccccc1CO3 (stereo not drawn)	0	?	?	0	0
COc1cc(Cl)ccc1OCc1cc(C(=O)N2CCCCCC2)no1	0	0	0	0	0
SMILES	CFTR F508del cor	MITF act	Wnt act	Env fusion inh	GSIS activator
O=C(N/N=C/c1ccc(F)cc1)c1cc(-c2ccco2)nc2ccccc12	-	0	0	0	-
COc1ccc2c3c([nH]c2c1)[C@H](CO)N(S(C)(=O)=O)CC31CCN(CC2CCCCC2)CC1	0	-	-	-	0
CCN(CC)CCCNC(=O)c1ccc2c3n(nc2c1)-c1ccc(Cl)cc1CO3	0	114	0	0	0
Cc1ccc(SCC(=O)Nc2cccc(C(=O)NC(C)(C)C)c2)cc1	-	0	-	-	-
CO/N=C/c1ccc(N2CCN(C(=O)c3cccc(C(F)(F)F)c3)CC2)c([N+](=O)[O-])c1	-	-	0	68	0
O=C(Nc1cccnc1)c1cc(-c2cc(Cl)ccc2O)n[nH]1	0	?	37.9	0	0
COc1ccc2c(c1)[nH]c1c(N3CCN(Cc4ccc5c(c4)OCO5)CC3)ncnc12	-	0	-	97	-
COC(=O)C[C@@H]1CC[C@@H]2[C@@H](COc3ccc(NC(=O)c4cscn4)cc3C(=O)N2C)O1	0	-	-	-	0
Cc1ccnc2nc(C(=O)Nc3nc4ccccc4s3)nn12	0	0	38	0	0
COc1ccccc1NC(=S)NN=C(C)c1ccccn1	8.5	0	0	0	0
CCCNC(=O)N1C[C@H]2[C@@H](c3ccccc31)[C@@H](CO)N2Cc1ccc2c(c1)OCO2	0	-	-	-	0
CCCNC(=O)[C@@H]1[C@@H](CO)[C@@H]2Cn3c(ccc(/C=C/c4ccccc4)c3=O)[C@H]1N2C(=O)c1ccccc1	0	-	-	-	0
CC(=O)Nc1ccc2nc(NC(=O)COc3ccccc3C)sc2c1	0	0	0	0	0
COc1nc(-c2ccccc2)ccc1-c1noc(C)n1	-	-	50	0	-
CC=Cc1ccc2n(c1=O)C[C@H]1[C@H](CO)[C@@H](C(=O)N[C@@H](C)c3ccccc3)[C@@H]2N1Cc1ccccc1 (mixture of isomers)	0	-	-	-	0
CC(=O)N1C[C@H]2[C@@H](c3ccccc31)[C@@H](CO)N2C(=O)Nc1ccc(F)cc1	0	-	-	-	0
Cn1c(SCc2nnc3n2CCCCC3)nc2ccccc21	-	0	0	0	66.1
COc1ccc(NC(=O)C2CCCN2S(=O)(=O)c2ccc3c(c2)CC(C)N3C(C)=O)cc1OC (stereo not drawn)	0	0	0	0	101
COc1ccc2oc(=N)c(C(=O)Nc3ccc(F)cc3)cc2c1	0	0	0	0	0
COCC(=O)N1[C@H](CO)[C@@H](c2ccccc2)C12CN(C(=O)NC1CCCC1)C2	0	-	-	-	0
C[C@@H]1CN([C@@H](C)CO)C(=O)c2cc(NC(=O)c3ccccc3)ccc2O[C@@H](C)CCCCO[C@@H]1CN(C)S(=O)(=O)c1cccs1	0	-	-	0	0
O=C(NCC1CC1)[C@H]1[C@H](CO)[C@H]2Cn3c(cccc3=O)[C@@H]1N2CCc1ccccc1	0	-	-	-	0
COC(=O)[C@@H](NC(=O)NCCC1=CCCCC1)C(C)C	0	0	65	0	0
COc1cc(C=C2C(=O)c3ccccc3C2=O)cc(OC)c1	0	-	0	0	0
Cc1cc(-c2ccc(Br)cc2)n2nc(C)cc2n1	0	-	0	0	42.6
CC(C)(C)NC(=O)C(c1cc2ccccc2o1)n1c(=O)c(-c2ccco2)nc2ccccc21 (stereo not drawn)	0	-	0	0	0
Cc1ccc(SCc2cn3cc(Cl)ccc3n2)cc1	0	-	35	0	0

Screening results (PubChem)
